The values that follow come from PubChem BioAssay.

Molecules are shown by their SMILES. Activity calls are given as the source filed them.

Experiment [1] is described as follows: probe aShh binding to arrayed compounds – biochemical, biotinylated probe, 635/667 nm fluorescence, primary screen (AID 1114).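 Also: probe is biotin-labelled aShh protein from a stem cell growth factor screen; measures binding of labelled protein to compounds printed on the slide; score merges feature fluorescence at 667 nm with signal-to-noise.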 The settings on record: small-molecule microarray, higher = more signal.
The nature of experiment [2]: probe aNog binding to arrayed compounds – biochemical, biotinylated probe, 635/667 nm fluorescence, primary screen (AID 1115).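 Also: probe is biotinylated aNog protein used at 0.15 µg/mL for 1 h at 4 C; z-score combines 667 nm fluorescence of each spot with its signal to noise.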 The settings on record: small-molecule microarray, higher = more signal.
Experiment [3] has as its target Torsin-1A-interacting protein 1 (Homo sapiens) (UniProt Q5JTV8). The experiment can be described thus: compound microarray binding of lysate hLAP1 – cell lysate, small-molecule microarray, COS7 lysate, 635/667 nm fluorescence, primary screen (AID 1116). To be noted: 635 nm fluorescence, higher = more signal.
Another experiment deals with Albumin (Bos taurus) (UniProt P02769). Briefly: compounds binding labelled BSA control protein – biochemical, small-molecule microarray, Alexa647 label, 635/667 nm fluorescence, artefact control for SMM control protein annotation, profiling panel (AID 1118).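 Also: score merges 667 nm emission intensity and signal-to-noise per printed compound spot.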 The settings on record: BSA-A647 binding, fluorescence 635 nm, higher = more signal.
The nature of experiment [4]: probe aXIP binding to arrayed compounds – biochemical, NeuroSMM set, 635/667 nm fluorescence, primary screen (AID 1119).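 Also: probe is the protein aXip251-270 applied at 1 µg/mL to compound-printed slides; binding of probe to printed compounds measured as 667 nm fluorescence plus signal to noise.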 The settings on record: small-molecule microarray, higher = more signal, called active from +8 up or from −8 down.
Experiment [5] in a line: probe aNOTCH3 binding on compound microarray – biochemical, small-molecule microarray, 635/667 nm fluorescence, primary screen (AID 1120).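 Also: probe is a biotin-tagged antibody raised against NOTCH3 rather than NOTCH3 protein; score merges spot fluorescence near 667 nm with spot signal to noise.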 The settings on record: higher = more signal.
Experiment [6] is described as follows: probe aNOTCH2 binding on compound microarray – biochemical, small-molecule microarray, 635/667 nm fluorescence, primary screen (AID 1121).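 Also: score merges feature fluorescence read at 667 nm with its signal to noise.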 The settings on record: higher = more signal.
For experiment [7], the target named is Carbonic anhydrase 2 (Homo sapiens) (UniProt P00918). The experiment can be described thus: compounds binding carbonic anhydrase 2 – biochemical, small-molecule microarray, Alexa647-labelled CAII, profiling panel (AID 1122). To be noted: CAII-A647 binding fluorescence, higher = more signal.
Experiment [8] is described as follows: COS7 lysate on small-molecule microarray, probe aHis, 635 nm (AID 1123).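 Also: z-score combines 667nm fluorescence intensity with signal-to-noise per printed compound spot.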 To be noted: COS7 cell lysate, fluorescence, higher = more signal.
Experiment [9] in a line: probe aLAP1 signal on lysate-treated microarray – cell lysate, small-molecule microarray, COS7 lysate, primary screen (AID 1124).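 Also: lysate comes from COS7 cells expressing LAP1 and is applied at 0.3 µg/mL; score merges spot fluorescence near 667 nm with signal-to-noise over triplicate slides.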 The settings on record: probe aLAP1, fluorescence, higher = more signal.
A further experiment concerns Sam68 (KHDRBS1). Briefly: compounds binding KHDRBS1 protein – biochemical, small-molecule microarray, 635 nm fluorescence, primary screen (AID 1125).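 Also: score merges 667 nm channel intensity with signal to noise over triplicate slides.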 The settings on record: higher = more signal.
The test system of experiment [10] is Chordin-like protein 2 (CHRDL2). Briefly: compounds binding chordin-like 2 – biochemical, small-molecule microarray, 635 nm fluorescence, primary screen (AID 1126).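 Also: printed compound slides probed with Chrdl2 protein at 4 µg/mL for 1 h at 4 C; score merges 667 nm emission intensity with signal to noise over three replicate slides.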 The settings on record: fluorescence 635 nm, higher = more signal.
The target in experiment [11] is Concanavalin-A (Canavalia ensiformis) (UniProt P02866). Briefly: compounds binding concanavalin A lectin – biochemical, small-molecule microarray, Alexa647 label, 635 nm, artefact control for SMM control protein annotation, primary screen (AID 1127).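 Also: z combines 667 nm emission intensity with signal-to-noise across three replicate slides.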 To be noted: ConA-A647 binding fluorescence, higher = more signal.
The nature of experiment [12]: compounds binding Alexa647 anti-His antibody – biochemical, small-molecule microarray, 635 nm fluorescence, artefact control for SMM control protein annotation, primary screen (AID 1128).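 Also: score merges feature fluorescence with signal-to-noise for each printed compound spot.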 The settings on record: higher = more signal.
For experiment [13], the system named is Human papillomavirus type 1a E7 protein (residues 1-88). Briefly: HPV1a E7 small-molecule binders, primary screen, biochemical, small-molecule microarray, residues 1-88, 635 nm (AID 1129). To be noted: small-molecule microarray binding, fluorescence 635 nm; higher = more signal.
The target in experiment [14] is Focal adhesion kinase 1 (Homo sapiens) (UniProt Q05397). Briefly: PTK2 protein binding on printed compound slides – biochemical, small-molecule microarray, 635/667 nm fluorescence, BSA, DTT, primary screen (AID 1130).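 Also: composite of spot emission at 667 nm and signal to noise over triplicate slides.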 To be noted: 635 nm fluorescence, higher = more signal.
Experiment [15] concerns Fibrinogen (Alexa647-labelled). Briefly: Alexa647-fibrinogen binding to printed small molecules – biochemical, small-molecule microarray, 635/667 nm fluorescence, artefact control for SMM control-protein annotation, profiling panel (AID 1131).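 Also: z-score merges 667 nm fluorescence with per-spot signal-to-noise over triplicate slides.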 The settings on record: fibrinogen-A647 binding fluorescence, higher = more signal.
Experiment [16] addresses Follistatin (Homo sapiens) (UniProt P19883). Briefly: FST protein binding to printed compounds – biochemical, small-molecule microarray, 635/667 nm fluorescence, primary screen (AID 1132). To be noted: 635 nm fluorescence, higher = more signal.
Experiment [17] addresses Fibroblast growth factor 2 (Homo sapiens) (UniProt P09038). Briefly: basic fibroblast growth factor binding to printed compounds – biochemical, small-molecule microarray, 635/667 nm fluorescence, primary screen (AID 1133). The settings on record: FGF2, fluorescence 635/667, higher = more signal.
The nature of experiment [18]: JC-1 mitochondrial potential readout, lung cancer cells – cell-based, A549, JC-1 fluorescence, basal, 24 h, 100 nL, profiling panel (AID 1138).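 Also: A549 lung adenocarcinoma cells under basal conditions with no added stimulus; test concentration not given here.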 The settings on record: higher = more signal.

Sequence of Focal adhesion kinase 1 (Homo sapiens) (Q05397 whole entry, looked up): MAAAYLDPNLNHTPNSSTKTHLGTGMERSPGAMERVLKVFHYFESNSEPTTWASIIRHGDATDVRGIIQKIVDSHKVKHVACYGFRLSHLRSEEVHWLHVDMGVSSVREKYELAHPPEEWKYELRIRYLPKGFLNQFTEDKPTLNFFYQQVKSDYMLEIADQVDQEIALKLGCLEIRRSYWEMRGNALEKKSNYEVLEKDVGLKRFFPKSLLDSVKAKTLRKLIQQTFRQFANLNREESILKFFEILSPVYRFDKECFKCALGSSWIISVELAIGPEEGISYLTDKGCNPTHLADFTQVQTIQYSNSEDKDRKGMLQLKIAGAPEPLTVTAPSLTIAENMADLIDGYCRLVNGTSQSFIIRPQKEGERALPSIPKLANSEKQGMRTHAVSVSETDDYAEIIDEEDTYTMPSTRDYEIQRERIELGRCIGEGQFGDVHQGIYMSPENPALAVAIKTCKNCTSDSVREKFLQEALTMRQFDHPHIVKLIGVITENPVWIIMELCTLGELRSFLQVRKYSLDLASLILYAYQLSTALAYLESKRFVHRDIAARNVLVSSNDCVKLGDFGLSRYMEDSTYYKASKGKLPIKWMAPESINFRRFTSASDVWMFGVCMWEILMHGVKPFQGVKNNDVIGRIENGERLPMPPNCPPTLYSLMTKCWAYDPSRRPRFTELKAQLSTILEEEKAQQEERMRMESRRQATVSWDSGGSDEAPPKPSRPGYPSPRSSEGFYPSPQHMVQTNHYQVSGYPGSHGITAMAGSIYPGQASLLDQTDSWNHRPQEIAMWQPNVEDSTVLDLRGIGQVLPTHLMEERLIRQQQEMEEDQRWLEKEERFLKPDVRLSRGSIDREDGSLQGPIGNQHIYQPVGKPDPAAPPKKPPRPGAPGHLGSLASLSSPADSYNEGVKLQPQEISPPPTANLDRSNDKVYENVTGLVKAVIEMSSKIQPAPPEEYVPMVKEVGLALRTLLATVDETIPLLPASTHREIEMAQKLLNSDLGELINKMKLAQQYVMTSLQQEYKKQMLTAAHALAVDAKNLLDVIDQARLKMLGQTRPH
Sequence of Torsin-1A-interacting protein 1 (Homo sapiens) (Q5JTV8 whole entry, looked up): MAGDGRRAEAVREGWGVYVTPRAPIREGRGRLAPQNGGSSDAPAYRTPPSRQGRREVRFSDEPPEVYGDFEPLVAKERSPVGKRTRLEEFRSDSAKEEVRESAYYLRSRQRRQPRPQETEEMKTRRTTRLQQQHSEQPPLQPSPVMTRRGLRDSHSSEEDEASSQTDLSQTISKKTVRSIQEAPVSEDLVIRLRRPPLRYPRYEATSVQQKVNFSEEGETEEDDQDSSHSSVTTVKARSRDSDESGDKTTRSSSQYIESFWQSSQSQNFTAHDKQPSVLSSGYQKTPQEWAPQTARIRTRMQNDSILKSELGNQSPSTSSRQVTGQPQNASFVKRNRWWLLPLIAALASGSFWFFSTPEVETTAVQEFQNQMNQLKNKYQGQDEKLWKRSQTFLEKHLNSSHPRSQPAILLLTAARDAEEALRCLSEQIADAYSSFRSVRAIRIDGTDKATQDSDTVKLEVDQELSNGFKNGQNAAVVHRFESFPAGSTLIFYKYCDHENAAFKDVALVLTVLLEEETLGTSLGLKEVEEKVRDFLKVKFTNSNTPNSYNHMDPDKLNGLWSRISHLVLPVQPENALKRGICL
Sequence of Fibroblast growth factor 2 (Homo sapiens) (P09038 whole entry, looked up): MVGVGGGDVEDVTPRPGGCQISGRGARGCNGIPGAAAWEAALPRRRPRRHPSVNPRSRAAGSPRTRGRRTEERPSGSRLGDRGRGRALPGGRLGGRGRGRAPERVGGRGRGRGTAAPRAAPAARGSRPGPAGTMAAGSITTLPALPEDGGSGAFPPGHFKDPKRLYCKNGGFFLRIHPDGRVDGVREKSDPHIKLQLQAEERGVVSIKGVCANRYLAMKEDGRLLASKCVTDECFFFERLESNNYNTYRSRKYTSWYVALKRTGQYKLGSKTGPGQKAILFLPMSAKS
Sequence of Concanavalin-A (Canavalia ensiformis) (P02866 whole entry, looked up): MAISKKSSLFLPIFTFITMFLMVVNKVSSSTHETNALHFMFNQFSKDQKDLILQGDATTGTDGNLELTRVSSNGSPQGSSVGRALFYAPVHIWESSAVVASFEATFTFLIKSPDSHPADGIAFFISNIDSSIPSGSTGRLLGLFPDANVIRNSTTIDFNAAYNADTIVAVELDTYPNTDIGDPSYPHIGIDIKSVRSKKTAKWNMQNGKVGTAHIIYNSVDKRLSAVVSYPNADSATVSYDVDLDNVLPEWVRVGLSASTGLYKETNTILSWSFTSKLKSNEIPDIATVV
Sequence of Follistatin (Homo sapiens) (P19883 whole entry, looked up): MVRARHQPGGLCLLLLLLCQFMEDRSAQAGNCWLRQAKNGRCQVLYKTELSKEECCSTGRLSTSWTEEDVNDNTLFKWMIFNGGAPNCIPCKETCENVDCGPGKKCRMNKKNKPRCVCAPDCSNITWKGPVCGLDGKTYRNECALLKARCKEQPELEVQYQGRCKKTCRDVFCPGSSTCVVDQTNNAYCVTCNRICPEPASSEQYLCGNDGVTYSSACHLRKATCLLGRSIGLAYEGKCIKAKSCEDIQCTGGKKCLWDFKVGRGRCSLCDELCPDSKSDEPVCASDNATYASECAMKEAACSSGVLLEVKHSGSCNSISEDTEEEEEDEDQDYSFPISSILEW
Sequence of Albumin (Bos taurus) (P02769 whole entry, looked up): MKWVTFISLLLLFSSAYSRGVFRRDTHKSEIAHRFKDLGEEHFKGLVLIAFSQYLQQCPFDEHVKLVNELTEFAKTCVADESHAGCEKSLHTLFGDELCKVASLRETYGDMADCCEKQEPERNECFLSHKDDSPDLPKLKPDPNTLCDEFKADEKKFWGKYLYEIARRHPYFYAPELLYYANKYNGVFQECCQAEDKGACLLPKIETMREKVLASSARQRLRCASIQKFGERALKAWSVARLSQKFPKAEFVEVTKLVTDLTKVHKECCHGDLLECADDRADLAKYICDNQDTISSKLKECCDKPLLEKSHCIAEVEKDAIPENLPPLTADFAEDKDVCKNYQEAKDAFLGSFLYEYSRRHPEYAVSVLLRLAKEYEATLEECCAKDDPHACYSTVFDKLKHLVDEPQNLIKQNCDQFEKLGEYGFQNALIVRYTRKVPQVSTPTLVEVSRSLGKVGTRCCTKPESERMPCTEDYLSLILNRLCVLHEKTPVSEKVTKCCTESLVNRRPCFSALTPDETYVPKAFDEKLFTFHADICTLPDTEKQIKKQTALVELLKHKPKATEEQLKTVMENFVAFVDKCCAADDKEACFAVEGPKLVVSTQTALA

`COc1ccc([Si](C)(C)[C@@H]2[C@@H](CCn3cc(CCO)nn3)O[C@]3(C(=O)N(Cc4ccc(N5C(=O)c6cccc7cccc5c67)cc4)c4ccccc43)[C@H]2C)cc1`: the composite z-score was 0.112 in experiment [1]; -0.284 in experiment [2]; 0.758 in experiment [3]; 0.651 with Albumin (Bos taurus); 0.102 in experiment [5]; -0.061 in experiment [6]. Also, the composite z-score in experiment [7] turned out to be 0.356; in experiment [8], 0.961; in [9] it was 0.234; in the experiment with Sam68 (KHDRBS1), 1.1; in [10], 0.157; in experiment [11], 1.12. Further, the composite z-score was 1.51 in experiment [12]; 0.914 in experiment [13]; 0.87 in experiment [14]; 0.688 in [15]; 0.499 in experiment [16]; 0.103 in [17]. Besides, the composite Z-score in [4] was 0.722 (inactive). The z-score in [18] is -0.37.

For `C=CCN1C(=O)[C@]2(O[C@H](CCn3cc([C@H](O)c4ccccc4)nn3)[C@@H]([Si](C)(C)c3ccc(OC)cc3)[C@@H]2C)c2cc(N3CCOC3=O)ccc21`, the composite z-score in [1] was -0.043; in experiment [2] it was -0.176; in experiment [3], 0.525; with Albumin (Bos taurus), 0.318; in experiment [5] it was -0.272; in [6], -0.201. Also, the composite z-score in experiment [7] is 0.521; in experiment [8], 0.8; in [9], 0.0004; with Sam68 (KHDRBS1), 0.745; in [10] it was -0.526; in experiment [11], 0.804. In addition, the composite z-score in [12] was 1.13; in [13] it was 1.13; in experiment [14], 0.783; in [15], 0.811; in experiment [16], -0.447; in [17], -0.408. Besides, the composite Z-score in experiment [4] is 0.2 (inactive). For the same molecule, the z-score in [18] stood at 1.89.

For `CC(C)CNC(=O)[C@@H]1c2ccccc2C(=O)N(Cc2ccc(OC(F)(F)F)cc2)[C@H]1c1ccc(CO)cc1`, the composite z-score in [1] is -0.0234; in experiment [2], 0.327; in experiment [3], 1.69; in the experiment with Albumin (Bos taurus) it was 0.0335; in experiment [5] it was 0.0813; in [6], 0.0081. Besides, the composite z-score was 0.572 in experiment [7]; 2.36 in [8]; 0.0712 in experiment [9]; 1.3 in the experiment on Sam68 (KHDRBS1); -0.0181 in experiment [10]; 1.07 in experiment [11]. Besides, the composite z-score in [12] was found to be 1.31; in experiment [13] it was 1.19; in experiment [14], 1.04; in [15], 0.647; in experiment [16], 1.34; in [17] it was 1.09. Besides, in experiment [4], the composite Z-score was 0.465 (inactive). This molecule also yielded a z-score in experiment [18] of 0.71.

Turning to `C=C(COC)/C(=C/C[C@H](OC(C)=O)c1ccc(CO)o1)c1cnc2ccccc2c1`, the composite z-score was 0.0893 in [1]; 0.186 in experiment [2]; 0.845 in experiment [3]; 0.15 with Albumin (Bos taurus); 0.116 in experiment [5]; -0.11 in experiment [6]. Besides, the composite z-score in experiment [7] is 0.969; in [8], 1.25; in experiment [9] it was -0.105; with Sam68 (KHDRBS1), 1.29; in [10], 1.14; in [11], 1.09. Moreover, the composite z-score in experiment [12] is 1.28; in [13] it was 1.17; in [14], 0.284; in experiment [15], -0.0185; in [16], 1.42; in experiment [17], 1.31. Moreover, the composite Z-score in [4] is 0.837 (inactive). The molecule further showed a z-score in experiment [18] of 0.861.

For the molecule `O=C(O)[C@H]1C[C@H]2C(=O)NCC(=O)N2[C@H]1c1cccc(OCCO)c1`, the composite z-score in experiment [1] is 0.0118; in experiment [2], 0.906; in experiment [3], 1.51; with Albumin (Bos taurus), -0.542; in [5], 0.173; in experiment [6], -0.126. Moreover, the composite z-score in experiment [7] is 0.502; in experiment [8] it was 0.787; in [9] it was -0.156; in the experiment with Sam68 (KHDRBS1), 0.89; in experiment [10], 0.0805; in experiment [11], 1.09. For the same molecule, the composite z-score in [12] is 1.48; in experiment [13] it was 0.221; in [14], 0.457; in [15], 0.742; in [16] it was 1.27; in experiment [17], 0.161. Moreover, in experiment [4], the composite Z-score was 0.0953 (inactive). The molecule further yielded a z-score in experiment [18] of 1.14.
